Measured values: PubChem BioAssay AID680 (PCMD, 2007)
The whole screen tested about 62,000 compounds, of which about 120 (0.19%) were called active. The entries come from a sample that favours actives as a whole. Unmarked numbers belong to inactive results. No stated cut-off is given here; in the data, active means inhibition above about 20% (passing the limit was not always enough); inactive means the rest.

Molecular target: Coagulation factor XI (Homo sapiens) (UniProt P03951)
Experiment: human factor XIa inhibition by mixtures – biochemical, 10-compound mixtures, primary screen (AID 680);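 further: each value is inhibition by a whole ten-compound pool holding the compound; 0% = enzyme with no mixture and 100% = wells lacking enzyme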
Details: purified FXIa, fluorogenic substrate, pooled mixtures; at 5 µM; stronger effect = higher value

Coagulation factor XI (Homo sapiens), sequence (P03951 19-387 limits assumed): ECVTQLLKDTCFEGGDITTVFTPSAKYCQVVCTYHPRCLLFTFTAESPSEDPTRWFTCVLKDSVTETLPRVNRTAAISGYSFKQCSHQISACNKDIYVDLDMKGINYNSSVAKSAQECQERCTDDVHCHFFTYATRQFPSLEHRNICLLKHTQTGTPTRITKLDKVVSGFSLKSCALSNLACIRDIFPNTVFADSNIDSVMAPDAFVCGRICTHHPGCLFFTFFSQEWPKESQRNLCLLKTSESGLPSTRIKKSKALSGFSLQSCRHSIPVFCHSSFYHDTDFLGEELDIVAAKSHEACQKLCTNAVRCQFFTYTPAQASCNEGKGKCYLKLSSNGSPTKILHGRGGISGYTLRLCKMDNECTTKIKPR
Coagulation factor XI (Homo sapiens), sequence (P03951 388-625 limits assumed): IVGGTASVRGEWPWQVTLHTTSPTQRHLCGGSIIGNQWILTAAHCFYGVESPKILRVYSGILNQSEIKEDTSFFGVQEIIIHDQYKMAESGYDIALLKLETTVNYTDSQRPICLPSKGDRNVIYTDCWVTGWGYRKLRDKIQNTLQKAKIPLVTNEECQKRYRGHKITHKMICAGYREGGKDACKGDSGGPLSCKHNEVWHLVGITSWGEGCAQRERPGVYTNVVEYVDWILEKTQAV

| SMILES | inhibition |
| --- | --- |
| CN1CCN(C(=O)c2ccc(NS(=O)(=O)c3ccccc3)cc2)CC1 | 1.27% |
| CCOCCOC(=O)C1=C(C)N(C)C(=O)NC1c1ccccc1F (configuration not stated) | 5% |
| COc1ccc(S(=O)(=O)N2CCCC(C(=O)N3CCN(C)CC3)C2)cc1C (configuration not stated) | 8.05% |
| CCOC(=O)C1CCN(C(=O)COc2cc(C)c(Br)c(C)c2)CC1 | -1.91% |
| O=C(NCCCN1CCN(c2ccccc2F)CC1)C1CCC(=O)N1C1CCCCC1 (configuration not stated) | 0.475% |
| Cc1cn(COC/C=C/c2ccccc2)c(=O)[nH]c1=O | -1.04% |
| OCCCNC(c1ccccc1)c1ccc(O)cc1 (configuration not stated) | 7.84% |
| Cc1ccc(C(=O)O)cc1S(=O)(=O)NCC1CCCO1 (configuration not stated) | 8.82% |
| O=C(c1ccccc1)c1ccc(OC(=O)N2CCCC2)cc1 | 5.6% |
| COC(=O)[C@@H](NC(=O)NCc1cccc(OC)c1)C(C)C | -1.25% |
| O=C(CSc1nc2c(cnn2-c2ccc(F)cc2)c(=O)[nH]1)N1CCCCCC1 | 2.05% |
| COc1cc(=O)[nH]c(=O)n1C(=O)Cc1ccccc1 | 2.34% |
| CCOc1ccccc1NC(=O)Nc1cc(OC)ccc1OC | 1.07% |
| CC(C)CNC(=O)c1cc(-c2ccc(Br)cc2)on1 | 5.53% |
| O=S(=O)(NCCNS(=O)(=O)c1ccccc1)c1ccccc1 | -3.77% |
| C=C(C)COc1ccc(-c2n[nH]c(C)c2-c2ccccc2)c(O)c1 | 6.11% |
| Cc1csc(NC(=O)NC2(C(F)(F)F)Oc3ccccc3O2)n1 | 0.345% |
| CN(C(=O)c1ccno1)c1nnc(-c2cccnc2)s1 | 0.72% |
| COc1ccc2c(CC(=O)Nc3nnc(C4CC4)s3)coc2c1 | 4.86% |
| Cn1c(SCC(=O)OC2CCCCC2)nnc1-c1ccc(S(=O)(=O)N2CCCC2)cc1 | -4.25% |
| O=C(c1ccccc1)c1ccc2nc(N3CCCCC3)c3nncn3c2c1 | 5.07% |

| SMILES | inhibition |
| --- | --- |
| CN(CCCC(=O)Nc1nccs1)S(=O)(=O)c1ccc(Cl)cc1 | 2.62% |
| COc1ccc(N2CCN(C(=O)CSc3nnc4ncccn34)CC2)cc1 | 3.9% |
| COc1ccc(C2N=C(N)N=C(N)N2c2ccccc2)cc1OC (configuration not stated) | 1.53% |
| COC(=O)c1ccc(CN(c2ccccc2OC)S(=O)(=O)c2cccs2)o1 | -7.66% |
| O=C(Nc1cccc(-c2nnc(-c3ccccc3)o2)c1)C1CCCO1 (configuration not stated) | -7.16% |
| O=C(CSc1nnc(-c2ccncc2)n1C1CCCCC1)Nc1ccccc1 | 8.47% |
| Cc1ccc(-c2csc3nnc(SCC(=O)NCc4ccco4)n23)cc1 | 25.9% (active) |
| O=C(CSC1=Nc2ccccc2C2=NC(c3ccccc3)C(=O)N12)NCC1CCCO1 (configuration not stated) | 2.26% |
| COc1ccccc1CNC(=O)CCCn1c(=O)c2ccccc2n(CC(=O)NC2CCCC2)c1=O | 0.555% |
| Cc1cnc(C(=O)OCC(=O)Nc2ccc(Cl)cc2Cl)cn1 | 6% |
| COc1ccc(CSc2nc(N3CCOCC3)c3c(c2C#N)CC(C)(C)OC3)cc1 | -0.245% |
| O=C(Nc1ccc(Cl)cn1)c1cnn2cccnc12 | 3.33% |
| N#CC(C(N)=O)=C1CCC2(CC1)OCCCCO2 | 4.44% |
| Cc1ccccc1-c1nc(CS(=O)(=O)CC(=O)N2CCc3ccccc3C2)c(C)o1 | 11.3% |
| O=C(c1cccc2ccccc12)N1CCN(c2ccccc2F)CC1 | -1.32% |
| COc1cccc(Nc2ncccc2C(=O)O)c1 | 5.89% |
| CCCc1nc(N)nc2c1C(=O)CC(C)(C)C2 | -0.555% |
| O=C(NCc1ccc2c(c1)OCO2)c1cc2c(s1)CS(=O)(=O)C2 | 1.71% |
| Cc1cc(NC(=O)CN2CCCCC2C)nc2c1c(=O)oc1ccccc12 (configuration not stated) | 11.6% |
| CCOc1ccc(N=C2SC(C(=O)O)CC(=O)N2C)cc1 (configuration not stated) | -15.5% |
| COc1cccc2c(=O)n(CC(=O)N3CCCCCC3)ccc12 | -15.3% |

| SMILES | inhibition |
| --- | --- |
| O=c1c(-c2ccccc2)coc2c(CN3CCOCC3)c(O)ccc12 | -0.725% |
| CCc1c(C)n([O-])c2c([n+]1=O)CCCCC2 | 5.37% |
| CCOC(=O)C(C(=O)OCC)C(C#N)c1ccccc1 (configuration not stated) | 3.99% |
| CCOC(=O)N1CCN(C(=O)CSc2nnc(-c3c[nH]c4ccccc34)n2CCOC)CC1 | 6.18% |
| CCn1cc(C(=O)NCC2CCCO2)c(=O)c2cc(S(=O)(=O)N3CCCCC3)ccc21 (configuration not stated) | 2.28% |
| O=C(CSc1nnc(-c2ccco2)o1)NCC(=O)c1ccccc1 | 10.1% |
| Cn1c(=NC(=O)c2cnccn2)sc2ccccc21 | 5.25% |
| Cc1oc(-c2cccc(Cl)c2)[n+]([O-])c1C | 1.39% |
| CCCCN(C)C(=O)C1CCN(Cc2ccccn2)CC1 | -2.55% |
| CC(C)(C)c1ccc(C(=O)NCCC(=O)NCc2ccco2)cc1 | 3.48% |
| COc1ccc(Cc2nnnn2CC(=O)O)cc1 | 3.18% |
| CC(C)CCNC(=O)CCNS(=O)(=O)c1ccc(Cl)cc1 | 6.13% |
| CCc1ccccc1N(CC(=O)N1CCN(c2ccccc2F)CC1)S(C)(=O)=O | 9.44% |
| Cc1cccc(Cn2c(N3CCN(c4ccccc4)CC3)nc3c2c(=O)n(C)c(=O)n3C)c1 | -1.79% |
| Cc1ccc(S(=O)(=O)N(C)CC(=O)N2CCc3ccccc32)cc1 | 4.38% |
| O=C(CSc1nnc(-c2ccco2)n1Cc1ccccc1)NC(=O)NCc1ccco1 | 2.1% |
| CCOC(=O)C1=C(C)NC(C)=C(C(=O)OCC)C1C1=COCCO1 | -9.31% |
| C=CCN(c1ccc(C(N)=O)cc1)S(C)(=O)=O | 9.34% |
| CCC(=NC1CC(C)(C)NC(C)(C)C1)C1=C(O)CC(C)(C)CC1=O | -8.62% |
| O=C(Nc1ccn(Cc2ccc(F)cc2)n1)c1ccncc1 | 1.2% |
